Screening data: PubChem, National Center for Advancing Translational Sciences (NCATS)
GoLoco inh red = blocks human Gai1 binding to RGS12 GoLoco peptide, red readout; P63096; Gai1:RGS12 GoLoco peptide FP, rhodamine, 10 min; Potency, µM (series often up to 61.6 µM), inactives show at the top dose activity, negative = inhibition, most hits filed as inhibitors; 230,000 compounds, 0.44% hits; AID 880; active means well fitted inhibition curve with a large enough effect, not every such curve was filed as active; inactive means no such curve, though single readings can be large or run the other way; further: nearly all actives have a fitted effect of over 30% in size
Target sequence (P63096 whole entry, looked up): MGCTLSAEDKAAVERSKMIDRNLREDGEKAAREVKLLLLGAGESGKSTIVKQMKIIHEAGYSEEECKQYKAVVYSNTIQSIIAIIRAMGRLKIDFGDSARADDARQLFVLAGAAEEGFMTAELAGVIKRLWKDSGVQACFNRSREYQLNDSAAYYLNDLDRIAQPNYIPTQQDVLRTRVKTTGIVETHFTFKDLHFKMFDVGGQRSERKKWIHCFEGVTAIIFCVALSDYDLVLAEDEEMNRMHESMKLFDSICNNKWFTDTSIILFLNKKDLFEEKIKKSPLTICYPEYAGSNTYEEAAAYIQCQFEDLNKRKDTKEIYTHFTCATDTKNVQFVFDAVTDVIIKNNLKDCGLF
Tau fibril ThT = blocks human tau fibril formation measured by thioflavin T; P10636; recombinant tau K18 P301L, heparin-induced fibrillization, ThT fluorescence; Potency, µM (titrated, usually from 57.4 µM), inactives show top-dose activity, negative = inhibition, actives largely listed as inhibitors; 270,000 compounds, 2.1% hits; AID 1460; further: nearly all actives have a fitted effect of over 55% in size
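ThT emission at 510 nm, taken 1 hr after adding 30 uM dye, quantifies aggregates formed when 20 uM heparin acts on human tau K18 P301L for 6 hr at 37 C.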
KDM4E inh = blocks human JMJD2E demethylase activity | AID 2147 | 230,000 compounds, 1.6% hits | Potency, µM (top dose mostly 57.1 µM), for the others: at the top dose activity change, negative = inhibition, usual class: inhibitors | B2RXH2 | JMJD2E catalytic domain, FDH-coupled NADH fluorescence (FDH is formaldehyde dehydrogenase);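 further: 0% = wells with enzyme and -100% = buffer wells without enzyme; nearly all actives have a fitted effect of over 50% in size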
Target sequence (B2RXH2 1-337 limits assumed): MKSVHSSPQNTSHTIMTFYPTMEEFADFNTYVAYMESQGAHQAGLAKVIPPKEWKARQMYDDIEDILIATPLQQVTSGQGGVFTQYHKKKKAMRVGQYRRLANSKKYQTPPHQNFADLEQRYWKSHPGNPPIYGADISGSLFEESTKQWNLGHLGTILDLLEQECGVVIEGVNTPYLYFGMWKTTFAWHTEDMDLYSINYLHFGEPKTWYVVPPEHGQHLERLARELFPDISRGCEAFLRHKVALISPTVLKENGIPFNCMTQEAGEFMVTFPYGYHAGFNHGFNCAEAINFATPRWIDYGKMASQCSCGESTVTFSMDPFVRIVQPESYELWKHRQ
Tau fibril FP = inhibitors of human tau fibril formation. P10636. K18 P301L tau heparin fibrillization, Alexa594 FP, 6 h. Potency, µM (titrated, usually from 57.7 µM), inactives show at the top dose activity, negative = inhibition, usual class: inhibitors. 280,000 compounds, 0.39% hits; further: nearly all actives have a fitted effect of over 55% in size
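Compound effects on tau fibrillization are measured by Alexa 594 fluorescence polarization (ex 555, em 632 nm). K18 P301L tau is used at 15 uM with 0.24 uM labeled tracer, and 20 uM heparin induces aggregation over 6 hr at 37 C.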
Tau fluor cs = counter-screen for tau fibril formation inhibitors. tau K18 P301L (four-repeat tau fragment) Alexa594 fluorescence, heparin fibrillization. Potency, µM (titrated, usually from 57.7 µM), without a hit: at the top dose activity change, negative = decrease. 280,000 compounds, 0.93% hits. AID 1463; further: nearly all actives have a fitted effect of over 55% in size
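Human K18 P301L tau (15 uM unlabeled plus 0.24 uM Alexa 594-labeled, final) in 100 mM sodium acetate pH 7 was mixed with compound and 20 uM heparin and incubated 6 hr at 37 C.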
* = called active by the depositor; ? = inconclusive; nt = no result given; [ ] = another dose, or the depositor's remark. In the library only some 3.4% were active in any assay of this set; here they are far more common. Unless noted, the call rests on the fitted dose curve; in most records, active means well fitted curve in the direction sought with a large enough effect; inconclusive means small, poorly fitted or top-dose-only effect, or another doubt; inactive means no such curve, though single readings can be large; an effect the other way counts as inactive or inconclusive. Unless noted, on the % scale 0 is the no-effect control and ±100 the full control effect; potency means the concentration at half of the fitted maximal effect.

SMILES	GoLoco inh red	Tau fibril ThT	KDM4E inh	Tau fibril FP	Tau fluor cs
O=c1[nH]c2ccccc2nc1/C=C/c1ccc(O)cc1	31%	?	16µM*	4%	?
O=C(/C=C/c1ccc(Cl)cc1Cl)c1ccc[nH]1	8%	?	-1%	-6%	-10%
Brc1ccc(C=Nc2ccc(Nc3ccccc3)cc2)s1	14%	10µM*	-3%	?	11µM*[quencher]
CCC(Sc1nc(-c2ccccc2)[nH]c1S(=O)(=O)c1ccc(C)cc1)C(=O)O (stereo not drawn)	nt	-7%	nt	0%	-8%
Cc1cc(C)c2c(=O)c(/C=C3\NC(=S)NC3=O)coc2c1	28%	nt	-4%	-1%	12%
CC(=O)NCCc1ccc(O)c(O)c1	-9%	?	18µM*	?	?
COc1cc(OC)cc(C(=O)Nc2cc3c(cc2N2CCCC2)n(C)c(=O)c(=O)n3C)c1	nt	?	nt	-6%	-4%
COC(=O)c1ccc(Nc2cc(C)nc(-c3ccccc3O)n2)cc1	3%	1%	-114%	?	?
O=c1cc(-c2ccccc2O)oc2cc(O)ccc12	15%	-7%	-2%	-16%	-8%
COc1ccc2[nH]c(=O)c(CNc3ccccc3)cc2c1	nt	-9%	-1%	?	-6%
COc1cc(/C=C(\C#N)C(=O)NCCc2ccccc2)cc(OC)c1O	-4%	?	-13%	2%	-29%
CCOc1ccc(OCC)c(NC(=O)CN(C)S(=O)(=O)c2ccc3[nH]c(=O)oc3c2)c1	nt	-1%	nt	-3%	-21%
CCOC(=O)C(=Cc1ccc(-n2ccnc2)cc1)C(=O)OCC	-3%	?	11µM*	1%	7%
CCOC(=O)c1c(N)sc(N)c1C(=O)OCC	13%	14µM*	-6%	?	?
CCOC(=O)c1nnc(-c2ccccc2)nc1Oc1ccccc1Cl	9%	14µM*	7%	8%	?
Cc1cc(N=Nc2c(O)c3ccccc3[nH]c2=O)ccc1N=Nc1ccc(C(=O)N(C)C)cc1	4%	2.2µM*	-10%	-9%	?
Clc1ccc(/C=N/c2c(-c3ccco3)nc3ccccn23)cc1	-2%	25µM*	?	?	25µM*[quencher]
O=C(Nc1ccc(N2CCN(C(=O)c3ccccc3)CC2)cc1)c1ccc([N+](=O)[O-])o1	-12%	4.5µM*	-26%	4%	?
CCOCCCNC(=O)C(c1ccccc1)N(Cc1cccs1)C(=O)c1ccc(NC(C)=O)cc1 (stereo not drawn)	nt	-4%	nt	0%	-9%
CCOC(=O)c1sc(NC(=O)Nc2ccccc2)cc1C	8%	?	-5%	?	14µM*[quencher]
CC(=O)C1=C(S(=O)(=O)c2ccc(C)cc2)CS(=O)(=O)C1	-19%	25µM*	14µM*	28µM*	-20%
NS(=O)(=O)c1cc(C(=O)O)cc(N2CCCC2)c1Oc1ccccc1	10%[21.6 µM]	nt	?	nt	nt
O=C(/C=N/O)NCc1cccnc1	nt	12%	-3%	2%	1%
COc1ccc(Nc2nc(N)c([N+](=O)[O-])c(NCc3ccccc3)n2)cc1	34%	?	5%	-4%	14µM*[quencher]
COc1ccc2c(c1)c(C(=O)N/N=C/c1ccc(Cl)cc1)c(C)n2C	7%	?	2%	13%	-20%
SMILES	GoLoco inh red	Tau fibril ThT	KDM4E inh	Tau fibril FP	Tau fluor cs
COC(=O)C1=CC(C(=O)c2cccs2)=NN(c2ccc(OC)cc2)C1C(=O)OC (stereo not drawn)	64%	14µM*	1%	-4%	?
N#CC1=C2SCN(C3CCCCC3)CN2C(=O)CC1c1c(F)cccc1Cl (stereo not drawn)	nt	32µM*	nt	?	-19%
CSc1nn(Cc2ccccc2C)c(NC(C)=O)c1S(=O)(=O)c1ccc(C)cc1	nt	11%	nt	-11%	-20%
C/C(=N/NC(=O)c1ccncc1)C1=C(O)CC(C)(C)CC1=O	0%	-1%	14µM*	-13%	-4%
CCS(=O)(=O)N1CCCc2cc(C(=O)Nc3cc([N+](=O)[O-])ccc3C)ccc21	nt	?	nt	9%	?
CN1C(=O)/C(=C2\SC(N3CCCCCC3)=NC2=O)c2ccccc21	8%	13µM*	1%	11%	?
O=C1C(Cl)=C(NCCN2CCCCC2)C(=O)c2ccccc21	-5%	10µM*	-8%	-4%	?
COc1cc([N+](=O)[O-])cc(/C=N/NC(=O)Cn2nccc2C)c1O	-3%	nt	13µM*	-5%	-10%
CC(/C=C1\SC(=S)N(C(C(=O)O)c2ccccc2)C1=O)=C\c1ccccc1 (stereo not drawn)	-67%	32µM*	-1%	-13%	-13%
O=[N+]([O-])c1ccc(-c2csc(N/N=C/c3cccnc3)n2)cc1	7%	2.2µM*	-3%	4%	?
CN(C)Cc1cc(O)c(CN(C)C)cc1O	4µM*	7.1µM*	?	?	?
CCc1ccc(NC(=O)N(Cc2ccc(C)cc2)Cc2cccn2-c2nnc(N3CCCC3=O)s2)cc1	nt	-10%	nt	-6%	-18%
NC(=S)COc1ccccc1	22µM*	2%	5%	4%	5%
CC1(C)CC(=O)C(C=Nc2ccc(C(=O)c3ccccc3)cc2N=CC2=C(O)CC(C)(C)CC2=O)=C(O)C1	15%	?	20µM*	-3%	-6%
CCn1c2ccccc2c2cc(NC(C)=O)ccc21	2%	-8%	-9%	4%	-22%
Oc1ccccc1N=Cc1sc2ccccc2c1Cl	7%	?	22µM*	-8%	-22%
COc1ccc(CSCC(=O)N/N=C/c2ccccc2O)cc1	23%	-8%	32µM*	-9%	-27%
COC(=O)c1c(C)c2c(c(C)c1O)OC(=O)c1c(C)c(Cl)c(O)c(Cl)c1O2	6%	-20%	8%	-1%	-14%
Cc1cc(C)cc(C(=O)Nc2ccc(-c3nc4ncccc4o3)cc2)c1	nt	?	nt	-14%	?
COc1cccc(NC(=O)Nc2ccc3c(c2)N(C)C(=O)CS3)c1	6%	?	2%	2%	14µM*[quencher]
Cc1cc(Nc2cccc(Cl)c2)nc2ccc(NC(=O)COc3ccc(Cl)cc3)cc12	nt	?	nt	-9%	7.9µM*[quencher]
CCN(C(=O)c1c(C)oc2ncnc(N3CCCCC3)c12)c1cc(C)ccc1C	nt	0%	nt	-8%	?
CCCCn1c(=O)c2oc3ccccc3c2n(Cc2ccc(OC)cc2)c1=O	nt	2%	nt	-2%	-9%
Cc1ccc(S(=O)(=O)Nc2ccc(N3CCOCC3)nc2)cc1	-67%	-4%	7%	10%	-11%
CN1/C(=C/C(=S)NC(=O)C2(C)CC2(Cl)Cl)C(C)(C)c2ccccc21 (stereo not drawn)	196%	13µM*	-3%	-10%	-18%
N#C/C(=C\c1ccc(O)c(O)c1)C(=O)NCCCCc1ccccc1	-1%	16µM*	4.5µM*	2%	14µM*[quencher]
O=C(O)c1ccccc1NCc1ccco1	4%	1%	?	0%	9%
O=C1CSC(c2ccc(Cl)cc2)N1C1CCCCC1 (stereo not drawn)	-2%	-3%	4%	2%	-6%
CC(C)=CCCC1(C)C=Cc2c(c(C)cc3c2[nH]c2ccccc23)O1 (stereo not drawn)	1%	?	4%	-10%	8.9µM*[quencher]
